Reference: the supplement of paper PMC9262897, “Low-cost anti-mycobacterial drug discovery using engineered E. coli” (Nature Communications, 2022)
Counter-ions that a name gives are not always drawn. ± gives the standard deviation of the averaged measurements.

Tests used:
Assay in all cases: growth (OD600 after 10 h); higher = more growth (less inhibition)
[1] = test system: E. coli TESEC Alr+ wild-type control; details: compound 0.1 mM; raw OD600 reference: median of DMSO wells 0.241, cell-free background 0.041
Method: (§1)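 TESEC Mtb Alr E. coli, or the Alr+ wild-type control, in 384-well plates with Prestwick library compounds at 0.1 mM and 1% DMSO, across arabinose induction levels of 1E3 to 1E7 nM. Growth is read as OD600 after 10 h at 37 °C in triplicate biological replicates.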

[2] = test system: E. coli TESEC Mtb Alr; details: compound 0.1 mM
Method: as §1

[3] = test system: E. coli TESEC Mtb Asd; details: compound 0.1 mM
Method: (§2)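 TESEC E. coli strains in which the native enzyme is deleted and replaced by arabinose-inducible Mtb Asd, DapB, CysH or TrpD, each grown in its selective medium. Strains were screened against the Prestwick library at 0.1 mM and 1% DMSO in 384-well format at low and high arabinose induction. Growth is read as OD600 after 10 h in triplicate.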

[4] = test system: E. coli TESEC Mtb DapB; details: compound 0.1 mM
Method: as §2

[5] = test system: E. coli TESEC Alr+ wild-type control; details: compound 0.1 mM; raw OD600 reference: median of DMSO wells 0.49, cell-free background 0.052
Method: (§3)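 TESEC Mtb Alr E. coli (ΔaraC ΔtolC ΔentC Δalr ΔdadX, arabinose-inducible Mtb Alr) or the Alr+ wild-type control strain, grown in defined M9-fructose medium without D-alanine in 96-well plates with Prestwick library compounds at 0.1 mM and 1% DMSO. Low Alr induction is 0.1 µM arabinose and high induction is 10 mM arabinose.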

[6] = test system: E. coli TESEC Mtb Alr; details: compound 0.1 mM; remark: listed apart in the source
Method: as §3

[7] = arabinose 1000 nM, raw OD600 reference: median of DMSO wells 0.294, cell-free background 0.041
[8] = arabinose 10000 nM, raw OD600 reference: median of DMSO wells 0.264, cell-free background 0.041
[9] = arabinose 100000 nM, raw OD600 reference: median of DMSO wells 0.201, cell-free background 0.041
[10] = arabinose 1000000 nM, raw OD600 reference: median of DMSO wells 0.193, cell-free background 0.041
[11] = arabinose 10000000 nM, raw OD600 reference: median of DMSO wells 0.146, cell-free background 0.041
[12] = arabinose induction (level): High, raw OD600 reference: median of DMSO wells 0.331, cell-free background 0.041
[13] = arabinose induction (level): Low, raw OD600 reference: median of DMSO wells 0.417, cell-free background 0.041
[14] = arabinose induction (level): High, raw OD600 reference: median of DMSO wells […], cell-free background 0.041
[15] = arabinose induction (level): Low, raw OD600 reference: median of DMSO wells 0.227, cell-free background 0.041
[16] = arabinose 100 nM, raw OD600 reference: median of DMSO wells 0.413, cell-free background 0.052
[17] = arabinose 10000000 nM, raw OD600 reference: median of DMSO wells […], cell-free background 0.052

Row | Structure (SMILES) | growth [1] | growth [2, 7] | growth [2, 8] | growth [2, 9] | growth [2, 10] | growth [2, 11] | growth [3, 12] | growth [3, 13] | growth [4, 14] | growth [4, 15] | growth [5] | growth [6, 16] | growth [6, 17]
1 | CC(C(=O)O)c1ccc(N2Cc3ccccc3C2=O)cc1 (centres undefined) [Indoprofen] | 0.219 ± 0.011 | 0.264 ± 0.018 | 0.249 ± 0.0066 | 0.178 ± 0.0022 | 0.189 ± 0.0034 | 0.128 ± 0.0066 | 0.345 ± 0.075 | 0.353 ± 0.053 | 0.206 ± 0.016 | 0.186 ± 0.0097 | 0.486 ± 0.053 | 0.424 ± 0.013 | 0.361 ± 0.007
2 | CN(C)CCN(Cc1ccc(Cl)cc1)c1ccccn1 [Chloropyramine hydrochloride] | 0.189 ± 0.0042 | 0.245 ± 0.0086 | 0.265 ± 0.0041 | 0.201 ± 0.0069 | 0.148 ± 0.0046 | 0.128 ± 0.006 | 0.171 ± 0.017 | 0.43 ± 0.013 | 0.185 ± 0.02 | 0.208 ± 0.016 | 0.432 ± 0.016 | 0.399 ± 0.0085 | 0.314 ± 0.012
3 | CC(=O)Nc1ccc(CC(=O)O)cc1 [Actarit] | 0.2349 ± 0.00093 | 0.291 ± 0.024 | 0.259 ± 0.0053 | 0.198 ± 0.015 | 0.217 ± 0.0053 | 0.136 ± 0.0042 | 0.291 ± 0.009 | 0.311 ± 0.097 | 0.183 ± 0.017 | 0.203 ± 0.025 | 0.574 ± 0.11 | 0.412 ± 0.011 | 0.342 ± 0.015
4 | CCCCN(CCCC)CCC(O)c1cc2c(Cl)cc(Cl)cc2c2cc(C(F)(F)F)ccc12 (centres undefined) [Halofantrine hydrochloride] | 0.24 ± 0.011 | 0.313 ± 0.006 | 0.31 ± 0.0059 | 0.2 ± 0.014 | 0.18 ± 0.0064 | 0.175 ± 0.0054 | 0.282 ± 0.059 | 0.457 ± 0.054 | 0.259 ± 0.018 | 0.291 ± 0.037 | 0.53 ± 0.019 | 0.452 ± 0.016 | 0.427 ± 0.019
5 | CC(C)(S)C(N)C(=O)O (racemic) [D,L-Penicillamine] | 0.251 ± 0.0054 | 0.307 ± 0.016 | 0.2563 ± 0.0018 | 0.187 ± 0.021 | 0.187 ± 0.0061 | 0.146 ± 0.0078 | 0.307 ± 0.03 | 0.413 ± 0.018 | 0.18 ± 0.023 | 0.205 ± 0.024 | 0.437 ± 0.0091 | 0.403 ± 0.0076 | 0.35 ± 0.014
6 | Nc1ccc(S(=O)(=O)c2ccc(N)cc2)cc1 [Dapsone] | 0.256 ± 0.0028 | 0.282 ± 0.019 | 0.23 ± 0.0077 | 0.227 ± 0.019 | 0.1616 ± 0.0011 | 0.141 ± 0.0065 | 0.433 ± 0.092 | 0.339 ± 0.012 | 0.214 ± 0.0025 | 0.25 ± 0.058 | 0.491 ± 0.054 | 0.422 ± 0.01 | 0.367 ± 0.018
7 | CC(C)(C)NC[C@H](O)COc1nsnc1N1CCOCC1 [Timolol maleate salt] | 0.2306 ± 0.00072 | 0.306 ± 0.0088 | 0.252 ± 0.0061 | 0.198 ± 0.0053 | 0.172 ± 0.0044 | 0.151 ± 0.006 | 0.451 ± 0.021 | 0.432 ± 0.019 | 0.206 ± 0.016 | 0.258 ± 0.018 | 0.51 ± 0.069 | 0.401 ± 0.015 | 0.32 ± 0.021
8 | CC(C)(C(=O)O)c1ccc(C(O)CCCN2CCC(C(O)(c3ccccc3)c3ccccc3)CC2)cc1 (centres undefined) [Fexofenadine HCl] | 0.228 ± 0.0075 | 0.314 ± 0.0088 | 0.285 ± 0.0078 | 0.212 ± 0.017 | 0.184 ± 0.011 | 0.157 ± 0.0041 | 0.235 ± 0.015 | 0.348 ± 0.069 | 0.201 ± 0.025 | 0.266 ± 0.036 | 0.567 ± 0.054 | 0.431 ± 0.0065 | 0.309 ± 0.013
